Bioassay records as filed in PubChem.
Pf growth 48h: P. falciparum growth inhibition at 48 hours (one generation); AID 504832; Potency, µM (highest dose often 28.7 µM), for the others: top-dose activity change, negative = inhibition, most hits filed as inhibitors; hit rate 5.9% among 310,000; P. falciparum luciferase growth in erythrocytes, 48 h; further: on the % scale 0 is the no-effect control and ±100 the full control effect
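Luminescence readout; reporter = integrated firefly luciferase in P. falciparum. RBC culture at 2% hematocrit, 0.1% parasitemia final, 37 C/5% CO2; decreased signal taken as growth inhibition.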
HCV inhibitor: inhibitors of hepatitis C virus infection | Huh7.5.1 HCVcc-Cre infection, luciferase reporter, 44 h | AID 651820 | Potency, µM (titrated, usually from 41.8 µM), for inactives: top-dose activity change, negative = inhibition, hits mostly inhibitors | hit rate 3.4% among 340,000; further: on the % scale 0 is the no-effect control and ±100 the full control effect
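After 44 h co-culture of compound, cells and HCVcc-Cre (~0.5 moi), substrate is added for 15 min at room temperature and luciferase measured over 15 sec. Cells were seeded at 1,000/well and pre-cultured 4 h.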
Pf growth 96h: inhibits malaria parasite growth, 96 h; P. falciparum luciferase reporter growth, 96 h; Potency, µM (titrated, usually from 28.7 µM), for the others: top-dose activity change, negative = inhibition, actives largely listed as inhibitors; hit rate 6.9% among 320,000; further: on the % scale 0 is the no-effect control and ±100 the full control effect
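Compounds incubated with erythrocytes infected by luciferase-expressing P. falciparum (2% hematocrit, 0.05% parasitemia final) for 96 hours, 37 C in 5% CO2. Growth inhibition scored as decreased luciferase luminescence.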
NS1 function inh: influenza NS1 inhibition; AID 2326; hit rate 0.4% among 270,000; Potency, µM (top dose mostly 46.1 µM), for inactives: at the highest dose activity, positive = more growth; calls by dose curve; further: actives are rising curves; nearly all actives have a fitted effect of over 50% in size
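Recovery from NS1-induced slow growth read by OD600 in budding yeast switched to galactose assay medium (pH 6.0, -URA) at 1:100 dilution. Compound 23 nl per well; the matching strain lacking NS1 serves as control.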
AMA1 RON2 block: AMA1-RON2 (P. falciparum) interaction inhibition. AlphaScreen AMA1-biotinylated RON2 peptide binding. Potency, µM (doses to about 58.2 µM), inactives show top-dose activity change, negative = inhibition, usual class: inhibitors. hit rate 0.2% among 360,000. AID 720542;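 further: 0% = vehicle wells and -100% = peptide control; nearly all actives have a fitted effect of over 45% in size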
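AMA1 (3D7) with his tag at 25 nM final met compounds first, then biotinylated RON2 peptide at 25 nM; detection used donor plus acceptor beads, 10 µg/mL apiece, read by AlphaScreen after 30 min at room temperature.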
SARS PLP yeast: inhibitors of SARS-CoV papain-like protease in yeast; S. cerevisiae expressing SARS-CoV PLpro, growth rescue; hit rate 0.19% among 330,000; Potency, µM (titrated, usually from 32.9 µM), for the others: top-dose activity, positive = growth rescue, usual class: activators; calls by dose curve; further: 0% is about no effect; nearly all actives have a fitted effect of over 55% in size
The depositor's hits bear a star; u = inconclusive; x = not tested or not shown; [ ] = dose if it differs, or a comment. Only some compounds are listed: those with a hit (about 12% of all), similar ones and a draw of the others. Unless noted, the call rests on the fitted dose curve; in most records, active means well fitted curve in the direction sought with a large enough effect; inconclusive means small, poorly fitted or top-dose-only effect, or another doubt; inactive means no such curve, though single readings can be large; an effect the other way counts as inactive or inconclusive. Potency means the concentration at half of the fitted maximal effect.

SMILES	Pf growth 48h	HCV inhibitor	Pf growth 96h	NS1 function inh	AMA1 RON2 block	SARS PLP yeast
COc1ccc(C2=NOC(Cn3nc(C(=O)NCc4cccc(Br)c4)cc3-c3ccccc3)C2)cc1 (centres undefined)	x	14.0%	x	x	-2.3%	-7.2%
CCC1CCCCN1S(=O)(=O)c1ccc(NC(=O)C2CCCO2)cc1 (centres undefined)	-16.3%	12.0%	38.8%	0.9%	-3.4%	2.3%
C=CCOc1ccccc1CNCc1ccc(F)cc1	-12.8%	6.7%	2.33µM*	-7.5%	-7.4%	-0.1%
O=[N+]([O-])c1cnc(Sc2ccncn2)c([N+](=O)[O-])c1	x	x	x	x	21.1%	x
C/C(CC(=O)Nc1ccccn1)=N\NC(=O)c1ccccc1O	9.5%	7.08µM*	33.4%	-46.9%	34.9%	u
O=C(COc1ccc(Cl)cc1)Nc1cccc(S(=O)(=O)NCc2ccco2)c1	-29.7%	31.6µM*	-21.6%	x	2.7%	8.4%
CC(C)(C)c1ccc(S(=O)(=O)NC(=O)C2(C)CCN2C(=O)C2CC2)cc1 (centres undefined)	x	x	x	x	4.8%	x
Cc1cc2c(c(=O)o1)C1O[C@](c3ccsc3)(Cc3cc(C#N)ccc31)O2	u	x	u	u	x	-4.3%[6.58 µM]
COc1ccc(Cc2nc3ccc(C(=O)NCCCSC)cc3o2)cc1OC	-14.9%	0.9%	2.94µM*	-2.7%	7.7%	-5.2%
O=C(CSc1nc2c(c(=O)n1-c1ccc(Br)cc1)SCC2)Nc1nccs1	u	-6.4%	-18.1%	4.1%	-6.0%	-2.3%
NNC(=O)c1nc[nH]c1C(=O)Nc1ccccn1	12.8%	16.4%	u	6.6%	u	14.1µM*
CCn1c2ccccc2c2cc(NC(=O)C(C)Oc3ccc(OC)cc3)ccc21 (centres undefined)	u	u	5.86µM*	22.7%	-8.3%	0.0%
COc1ccc(CNC(=O)/C=C/c2ccc(S(=O)(=O)N3CCOCC3)cc2)cc1	u	-5.5%	-21.7%	x	-10.8%	-0.4%
CCc1nn(CCCC(=O)N2CCN(c3cccc(C)c3C)CC2)c(=O)c2cc3occc3n12	0.6%	14.1µM*	u	1.4%	-20.4%	-9.4%
Cc1c(C(=O)N2CCc3ccccc3C2)oc2ccc(S(=O)(=O)N3CCCCCC3)cc12	u	8.91µM*	u	19.9%	-26.2%	6.9%
Cc1ccc(Cn2c(=N)c(C(=O)NCc3ccco3)cc3c(=O)n4ccccc4nc32)cc1	4.15µM*	11.2µM*	0.0%	7.4%	-20.7%	23.0%
CCOC(=O)C(C)Sc1nc(-c2ccccn2)ncc1OC (centres undefined)	13.1µM*	u	3.29µM*	x	62.8%	3.7%
COc1cc(C(=O)OC2CCOC2=O)cc(Cl)c1OC (centres undefined)	31.6%	7.5%	42.1%	15.7%	3.1%	-1.9%
COc1cnc(-c2ccccn2)nc1Sc1ccccc1Cl	u	u	u	-111.9%	13.7%	-22.9%
CCCCCNc1nc(NCCCO)c(C#N)c2c1CN(C)CC2	x	u	11.7µM*	4.0%	-0.9%	0.5%
COc1ccc(C)cc1NC(=O)C(NC(=O)c1cc(OC)c(OC)c(OC)c1)C(C)C (centres undefined)	-34.9%	u	13.1µM*	x	-4.6%	-0.2%
O=C(NCCc1nnc2ccc(NCc3ccc(F)cc3)nn12)c1ccccc1	u	11.2%	u	x	7.4%	3.1%
COc1ccc(C(C)NC(=O)c2ccc(Br)cc2)cc1OC (centres undefined)	17.9%	14.3%	0.0%	-8.0%	-2.3%	-2.7%
CC(C)(C)n1ncc2c(=O)n(CC(=O)N3CCc4ccccc43)cnc21	19.7%	2.1%	u	4.5%	-3.6%	0.1%
Cc1ccc(N2CC(C(=O)Nc3ccc4c(c3)OCO4)CC2=O)cc1 (centres undefined)	-2.6%	7.7%	10.2%	1.9%	1.6%	3.5%
SMILES	Pf growth 48h	HCV inhibitor	Pf growth 96h	NS1 function inh	AMA1 RON2 block	SARS PLP yeast
CN(C)S(=O)(=O)N1CCC(Oc2cccc(C(=O)NC3CCOC3)c2)CC1 (centres undefined)	23.2%	-4.7%	15.1%	6.1%	-0.1%	5.4%
COCCNC(=O)C(NC(=O)C1CCC(C)CC1)C(C)C (centres undefined)	6.5%	22.2%	37.0%	x	-2.6%	-4.2%
CC(C)=CCCC(C)CN1CCC(n2nccc2NC(=O)c2ccc3c(c2)OCO3)CC1 (centres undefined)	10.4µM*	u	u	-0.6%	3.1%	9.7%
CCOc1ccc(NC(=O)CN(C)C(=O)c2cc(-c3ccc(OC)cc3)nc3ccccc23)cc1OCC	9.28µM*	u	7.38µM*	x	-9.4%	-0.9%
Fc1cccc(NC(=S)Nc2ccc(Br)cc2)c1	59.1%	11.3%	u	-39.3%	17.7%	-20.9%
O=C(C1CCN(C2CCN(Cc3ccc4c(c3)CCO4)CC2)CC1)N1CCOCC1	14.1%	u	11.7µM*	-0.2%	3.0%	0.7%
O=C(Nc1ccc(F)cc1)C1CC(=O)n2c(nc3ccccc32)N1 (centres undefined)	u	0.8%	0.0%	26.7%	31.0%	-0.8%
O=C(Nc1nc2ccccc2[nH]1)C1CC(=O)N(c2ccc3c(c2)OCCO3)C1 (centres undefined)	5.5%	-3.1%	8.28µM*	-1.6%	20.4%	-1.8%
COc1ccccc1C(=O)Nc1ccc(S(=O)(=O)N2CCCCC2c2cccnc2)cc1 (centres undefined)	u	u	3.29µM*	-38.2%	-15.6%	-0.8%
COc1ccc(/C=c2/sc3n(c2=O)C(c2ccccc2OC)C2=C(N=3)c3ccccc3CC2)cc1O (centres undefined)	2.08µM*	u	2.33µM*	25.4%	15.9%	5.7%
O=C(CSc1nc2ccccc2c(=O)n1CCCN1CCOCC1)NC12CC3CC(CC(C3)C1)C2	10.4µM*	-11.4%	u	x	-1.6%	0.1%
CCCOc1ccc(CNC(=S)Nc2ccccc2)cc1Cl	x	15.8µM*	-0.7%	-52.1%	49.1%	-2.3%
Cc1cnc([N+](=O)[O-])n1CCOC(=O)NC(=O)c1cccc(F)c1	33.3%	3.0%	u	x	-11.1%	-1.7%
CC(=O)Nc1ccc2c(c1)N(S(=O)(=O)c1cccs1)CCC2	-3.3%	-7.9%	48.2%	x	-1.3%	0.4%
CCOC(=O)c1c(NC(=O)COc2ccccc2)sc2c1CC(C)(C)NC2(C)C	u	u	-32.6%[5.75 µM]	x	0.8%	-0.4%
CC(Sc1nc(NCc2ccccc2)nc(N(C)C)n1)C(=O)Nc1ccccc1 (centres undefined)	u	u	5.22µM*	19.7%	-2.1%	3.4%
Cc1ccc(S(=O)(=O)NCCc2cn3nc(C)c(C)nc3n2)cc1C	16.6%	u	22.7%	-1.3%	23.9%	-0.6%
CCOc1ccccc1C(=O)N1c2ccccc2Sc2ccccc21	x	11.2µM*	u	-66.7%	-8.6%	-6.0%
O=c1c2sc3nc(N4CCOCC4)c4c(c3c2ncn1-c1ccccc1)CCCC4	u	10µM*	31.2%	x	-23.2%	1.6%
C/C(=N\NC(N)=S)c1ccccc1	-28.0%	-14.3%	u	-2.8%	132.4%	7.0%
COc1ccccc1/C=C/C=N\N1CCN(Cc2ccccc2Cl)CC1	u	u	18.7%	-2.5%	20µM*	-7.7%
